Test results from PubChem BioAssay (NCATS).
“And” between values parts separate entries of the source, which are not always exact repeats. Equal values may be shown once. Results filed as inconclusive are left out. Where a call stands in place of a potency, no number is given. The source made the active and inactive calls. Unless noted, calls follow the shape of the dose curve; as a rule, active = well fitted curve in the direction sought with a large enough effect; inconclusive = small, poorly fitted or top-dose-only effect, or another doubt; inactive = no such curve, though single readings can be large; an effect the other way counts as inactive or inconclusive.

How the values were obtained:
[1] = target: Glucocorticoid receptor (Homo sapiens) (UniProt P04150); experiment: qHTS assay for small molecule agonists of glucocorticoid receptor signaling (AID 588532; active = well fitted curve in the direction sought with a large enough effect in the signal ratio, with a control signal flat; the % refers to the signal ratio); conditions: HeLa MMTV-bla, beta-lactamase ratio, agonist, 18 h; stronger effect = higher value; percent of dexamethasone control, DMSO zero
Chain of Glucocorticoid receptor (Homo sapiens) (P04150 whole entry, looked up): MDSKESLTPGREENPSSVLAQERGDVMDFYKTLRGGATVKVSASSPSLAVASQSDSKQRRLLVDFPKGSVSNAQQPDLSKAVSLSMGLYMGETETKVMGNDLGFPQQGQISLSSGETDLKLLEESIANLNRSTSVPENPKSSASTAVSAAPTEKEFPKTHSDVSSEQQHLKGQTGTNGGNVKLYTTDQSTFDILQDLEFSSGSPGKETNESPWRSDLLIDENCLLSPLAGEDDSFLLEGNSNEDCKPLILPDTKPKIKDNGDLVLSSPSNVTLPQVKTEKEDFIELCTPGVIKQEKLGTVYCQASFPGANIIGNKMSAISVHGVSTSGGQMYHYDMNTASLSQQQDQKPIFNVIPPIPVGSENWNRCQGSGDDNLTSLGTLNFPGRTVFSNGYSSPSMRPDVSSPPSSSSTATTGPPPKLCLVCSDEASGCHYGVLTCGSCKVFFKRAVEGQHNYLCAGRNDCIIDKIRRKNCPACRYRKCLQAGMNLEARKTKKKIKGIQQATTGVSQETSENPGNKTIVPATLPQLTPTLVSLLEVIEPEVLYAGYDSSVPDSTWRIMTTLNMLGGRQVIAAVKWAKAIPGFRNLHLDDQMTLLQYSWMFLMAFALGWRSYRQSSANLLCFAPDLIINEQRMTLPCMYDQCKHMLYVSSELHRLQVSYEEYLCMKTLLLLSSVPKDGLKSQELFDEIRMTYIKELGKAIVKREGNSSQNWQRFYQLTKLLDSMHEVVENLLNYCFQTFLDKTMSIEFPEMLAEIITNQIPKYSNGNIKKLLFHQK
In short: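 Using MMTV-bla HeLa cells in medium with 1% stripped FBS and 25 mM HEPES, compounds were titrated and incubated overnight-length (18 h). Beta-lactamase cleavage of CCF4 was quantified by dual-emission fluorescence.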

[2] = target: Glucocorticoid receptor (Homo sapiens) (UniProt P04150); experiment: qHTS assay for small molecule antagonists of glucocorticoid receptor signaling (AID 588533; active = well fitted inhibition curve with a large enough effect in the signal ratio, with a control signal flat, not every such curve was filed as active; the % refers to the signal ratio;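 also: cells stimulated with 2 nM dexamethasone as agonist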); conditions: HeLa MMTV-bla, GRE beta-lactamase ratio, antagonist mode, 18 h; series mostly up to 76.8 µM
In short: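 Antagonist-mode qHTS: compound titrations added to GRE-bla HeLa cells, then dexamethasone 2 nM final; 18 h, 37 C. CCF4 FRET fluorescence normalized to dexamethasone and DMSO; IC50 from Hill fit.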

[3] = qHTS assay for small molecule antagonists of peroxisome proliferator-activated receptor delta signaling (AID 588535; active = well fitted inhibition curve with a large enough effect in the signal ratio, with a control signal flat, not every such curve was filed as active; the % refers to the signal ratio;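 as to max response: cells co-treated with a PPAR-delta agonist as stimulator during compound exposure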); conditions: HEK293T PPARd-UAS-bla, beta-lactamase FRET ratio, 18 h; 460 nm channel
In short: (§1)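 Titrations were run on PPAR-delta-UAS-bla HEK293T cells in charcoal/dextran-stripped serum, incubated 18 h at 37 C. CCF4 fluorescence (460/530 nm) after 2 h RT; Hill equation yields IC50 and maximal response.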

[4] = target: Peroxisome proliferator-activated receptor delta (Homo sapiens) (UniProt Q03181); experiment: as above; conditions: HEK293T PPARd-UAS-bla, beta-lactamase FRET ratio, 18 h; series mostly up to 76.7 µM
Chain of Peroxisome proliferator-activated receptor delta (Homo sapiens) (Q03181 whole entry, looked up): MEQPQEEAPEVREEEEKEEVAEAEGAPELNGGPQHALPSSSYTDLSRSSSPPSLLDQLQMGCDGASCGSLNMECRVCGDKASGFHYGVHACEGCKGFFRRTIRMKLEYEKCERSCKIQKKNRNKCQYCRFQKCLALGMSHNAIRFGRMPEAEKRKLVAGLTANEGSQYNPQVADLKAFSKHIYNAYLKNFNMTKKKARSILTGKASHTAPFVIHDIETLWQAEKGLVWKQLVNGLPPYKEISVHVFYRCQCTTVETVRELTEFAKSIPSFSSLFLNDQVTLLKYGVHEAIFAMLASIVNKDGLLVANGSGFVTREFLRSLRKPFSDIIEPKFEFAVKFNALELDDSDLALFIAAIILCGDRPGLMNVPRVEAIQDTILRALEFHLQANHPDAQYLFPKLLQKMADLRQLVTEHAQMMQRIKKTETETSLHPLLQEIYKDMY
In short: as §1

[5] = target: Peroxisome proliferator-activated receptor gamma (Homo sapiens) (UniProt P37231); experiment: qHTS assay for small molecule agonists of peroxisome proliferator-activated receptor gamma signaling (AID 588536; active = well fitted curve in the direction sought with a large enough effect in the signal ratio, with a control signal flat, not every such curve was filed as active; the % refers to the signal ratio); conditions: HEK293 PPARg-UAS-bla, beta-lactamase ratio, 16 h, percent of rosiglitazone response, DMSO as zero; series mostly up to 76.7 µM
Chain of Peroxisome proliferator-activated receptor gamma (Homo sapiens) (P37231 whole entry, looked up): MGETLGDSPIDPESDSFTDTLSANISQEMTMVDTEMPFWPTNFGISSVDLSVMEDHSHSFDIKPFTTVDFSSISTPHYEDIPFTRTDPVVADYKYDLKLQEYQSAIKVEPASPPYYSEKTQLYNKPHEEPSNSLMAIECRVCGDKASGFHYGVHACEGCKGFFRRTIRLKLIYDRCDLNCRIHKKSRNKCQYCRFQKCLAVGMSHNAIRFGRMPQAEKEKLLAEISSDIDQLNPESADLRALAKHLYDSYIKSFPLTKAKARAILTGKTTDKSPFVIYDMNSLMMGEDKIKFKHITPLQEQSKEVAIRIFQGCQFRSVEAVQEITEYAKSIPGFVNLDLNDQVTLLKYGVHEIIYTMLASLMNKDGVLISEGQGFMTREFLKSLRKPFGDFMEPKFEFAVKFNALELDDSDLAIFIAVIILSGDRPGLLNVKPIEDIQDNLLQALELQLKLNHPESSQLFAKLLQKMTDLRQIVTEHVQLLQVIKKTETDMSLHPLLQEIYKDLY
In short: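 Beta-lactamase reporter read-out: CCF4 fluorescence (ex 405, em 460/530 nm) after 2 h at RT. HEK293 GeneBLAzer cells were treated for 16 h at 37 C. Hill fits gave EC50 and efficacy versus 2 uM rosiglitazone (100%) and DMSO (0%).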

[6] = target: Peroxisome proliferator-activated receptor gamma (Homo sapiens) (UniProt P37231); experiment: qHTS assay for small molecule antagonists of peroxisome proliferator-activated receptor gamma signaling (AID 588537; active = well fitted inhibition curve with a large enough effect in the signal ratio, with a control signal flat, not every such curve was filed as active; the % refers to the signal ratio;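 also: reporter cells co-stimulated with 50 nM rosiglitazone agonist during compound treatment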); conditions: HEK293 PPARg-UAS-bla, beta-lactamase ratio, antagonist mode; series mostly up to 76.8 µM
In short: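 Antagonist-mode β-lactamase reporter screen run as a titration series. HEK293 PPARγ-UAS-bla cells are stimulated with rosiglitazone (50 nM final) for 16 h, then CCF4 is read at 460/530 nm. Data are scaled between DMSO and rosiglitazone and fitted to the Hill equation.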

[7] = target: Vitamin D3 receptor (Homo sapiens) (UniProt P11473); experiment: qHTS assay for small molecule antagonists of vitamin D receptor signaling (AID 588541; calls by dose curve;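 also: receptor activated by calcitriol during compound treatment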); conditions: HEK293T VDR-UAS-bla, beta-lactamase ratio, antagonist mode; series mostly up to 76.7 µM
Chain of Vitamin D3 receptor (Homo sapiens) (P11473 whole entry, looked up): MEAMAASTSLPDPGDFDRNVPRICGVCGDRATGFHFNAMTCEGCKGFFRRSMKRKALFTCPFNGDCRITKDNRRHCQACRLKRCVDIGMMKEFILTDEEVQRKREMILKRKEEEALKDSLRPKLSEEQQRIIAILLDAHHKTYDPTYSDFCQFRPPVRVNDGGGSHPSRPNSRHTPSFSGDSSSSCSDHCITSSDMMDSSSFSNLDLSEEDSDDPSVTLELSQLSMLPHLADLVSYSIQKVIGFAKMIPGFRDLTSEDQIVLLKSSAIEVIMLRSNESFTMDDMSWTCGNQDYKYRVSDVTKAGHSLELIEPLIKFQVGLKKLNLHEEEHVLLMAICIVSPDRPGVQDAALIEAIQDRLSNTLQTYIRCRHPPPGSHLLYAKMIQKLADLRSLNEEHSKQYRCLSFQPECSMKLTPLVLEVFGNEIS
In short: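 Antagonist-mode beta-lactamase reporter assay: HEK293T VDR-UAS-bla cells were exposed to titrated compound alongside 1-alpha,25-dihydroxyvitamin D3 at 3 nM final for 16 h. Values were normalized to the 50 nM agonist control and DMSO basal, with IC50 and efficacy from Hill equation fits.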

[8] = target: Vitamin D3 receptor (Homo sapiens) (UniProt P11473); experiment: qHTS assay for small molecule agonists of vitamin D receptor signaling (AID 588543; calls by dose curve); conditions: HEK293T VDR-UAS-bla, beta-lactamase ratio, 16 h; series mostly up to 76.8 µM
In short: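 qHTS in agonist mode: compound titrations stimulate a VDR-driven β-lactamase reporter in HEK293T cells over 16 h at 37 °C. Response normalized to 50 nM 1α,25-dihydroxyvitamin D3 = 100%, DMSO = 0%; Hill fitting gives EC50 and maximal response.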

[9] = qHTS assay for small molecule agonists of retinoid X receptor alpha signaling (AID 588544); conditions: HEK293T RXRa-UAS-bla, beta-lactamase reporter, 18 h; 530 nm emission
[10] = target: Thyroid hormone receptor beta (Homo sapiens) (UniProt P10828); experiment: qHTS assay for small molecule agonists of thyroid hormone receptor beta signaling (AID 588545; calls by dose curve); conditions: TR-UAS-bla GripTite HEK 293, beta-lactamase ratio, agonist mode, 18 h, percent of T3 response, DMSO as zero; series mostly up to 76.7 µM
Chain of Thyroid hormone receptor beta (Homo sapiens) (P10828 whole entry, looked up): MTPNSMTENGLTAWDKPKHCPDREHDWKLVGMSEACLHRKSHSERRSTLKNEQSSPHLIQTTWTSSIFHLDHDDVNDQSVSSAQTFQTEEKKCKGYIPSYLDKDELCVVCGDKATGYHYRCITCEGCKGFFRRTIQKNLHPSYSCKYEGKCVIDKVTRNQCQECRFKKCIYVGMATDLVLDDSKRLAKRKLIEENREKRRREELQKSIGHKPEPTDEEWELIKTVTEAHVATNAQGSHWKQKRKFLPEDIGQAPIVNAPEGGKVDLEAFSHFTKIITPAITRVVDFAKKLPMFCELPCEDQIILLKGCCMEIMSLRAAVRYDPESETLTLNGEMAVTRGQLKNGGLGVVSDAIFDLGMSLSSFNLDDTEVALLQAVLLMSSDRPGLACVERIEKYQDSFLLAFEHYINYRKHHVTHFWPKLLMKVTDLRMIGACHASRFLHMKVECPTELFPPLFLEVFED
In short: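 Efficacy and EC50 values derive from Hill fits of qHTS titration data, normalized to 10 nM T3 and DMSO-only wells. HEK 293 reporter cells were stimulated for 18 hrs at 37 C, with beta-lactamase activity measured by CCF4 fluorescence.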

[11] = qHTS assay for small molecule antagonists of retinoid X receptor alpha signaling (AID 588546; active = well fitted inhibition curve with a large enough effect in the signal ratio, with a control signal flat, not every such curve was filed as active; the % refers to the signal ratio;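 also: cells stimulated with 9-cis-retinoic acid as agonist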); conditions: HEK293T RXRa-UAS-bla, beta-lactamase ratio, antagonist mode; measured here: W530 green channel, cytotoxicity proxy
In short: (§2)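 Beta-lactamase reporter inhibition, read as CCF4 fluorescence ratio (ex 405, em 460/530 nm) after 2 h at RT. HEK293T UAS-bla cells, 2500/well, were stimulated with 9-cis-RA at 500 or 100 nM final alongside test compound for 18 h at 37 C.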

[12] = target: Retinoic acid receptor RXR-alpha (Homo sapiens) (UniProt P19793); experiment: as above; conditions: HEK293T RXRa-UAS-bla, beta-lactamase ratio, antagonist mode
Chain of Retinoic acid receptor RXR-alpha (Homo sapiens) (P19793 whole entry, looked up): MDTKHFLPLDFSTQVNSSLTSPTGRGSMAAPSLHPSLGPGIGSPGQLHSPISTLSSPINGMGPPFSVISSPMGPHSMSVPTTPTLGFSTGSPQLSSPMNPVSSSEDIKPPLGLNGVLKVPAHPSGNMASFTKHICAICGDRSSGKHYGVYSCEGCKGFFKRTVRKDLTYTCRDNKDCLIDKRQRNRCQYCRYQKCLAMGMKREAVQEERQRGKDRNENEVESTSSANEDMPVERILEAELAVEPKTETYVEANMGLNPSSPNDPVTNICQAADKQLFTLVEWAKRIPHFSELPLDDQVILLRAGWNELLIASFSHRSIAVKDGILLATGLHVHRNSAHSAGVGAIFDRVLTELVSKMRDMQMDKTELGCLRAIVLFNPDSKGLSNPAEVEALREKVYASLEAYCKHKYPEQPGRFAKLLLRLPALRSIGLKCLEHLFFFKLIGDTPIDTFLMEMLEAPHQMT
In short: as §2

[13] = target: Thyroid hormone receptor beta (Homo sapiens) (UniProt P10828); experiment: qHTS assay for small molecule antagonists of thyroid hormone receptor beta signaling (AID 588547; active = well fitted inhibition curve with a large enough effect in the signal ratio, with a control signal flat, not every such curve was filed as active; the % refers to the signal ratio;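 also: cells stimulated with 0.4 nM T3 agonist during compound exposure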); conditions: TR-UAS-bla HEK293, beta-lactamase ratio, antagonist mode, 18 h
In short: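 Inhibition of T3-driven (0.4nM final) beta-lactamase reporter activity was measured over 0.59 nM to 92 uM compound after 18 h at 37 C. The cells were GripTite HEK293 TR-UAS-bla in charcoal/dextran-stripped serum, with CCF4 ratio read-out and IC50 from Hill fits.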

[14] = target: Voltage-gated inwardly rectifying potassium channel KCNH2 (Homo sapiens) (UniProt Q12809); experiment: qHTS Assay for Small Molecule Inhibitors of the Human hERG Channel Activity (AID 588834); conditions: U2OS BacMam hERG, FluxOR thallium flux fluorescence; series mostly up to 46.1 µM;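 also: U2OS cells transduced with hERG by BacMam; top concentration of the series differs between compounds; lower thallium flux fluorescence means stronger hERG block; nearly all actives have a fitted effect of over 50% in size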
Chain of Voltage-gated inwardly rectifying potassium channel KCNH2 (Homo sapiens) (Q12809 whole entry, looked up): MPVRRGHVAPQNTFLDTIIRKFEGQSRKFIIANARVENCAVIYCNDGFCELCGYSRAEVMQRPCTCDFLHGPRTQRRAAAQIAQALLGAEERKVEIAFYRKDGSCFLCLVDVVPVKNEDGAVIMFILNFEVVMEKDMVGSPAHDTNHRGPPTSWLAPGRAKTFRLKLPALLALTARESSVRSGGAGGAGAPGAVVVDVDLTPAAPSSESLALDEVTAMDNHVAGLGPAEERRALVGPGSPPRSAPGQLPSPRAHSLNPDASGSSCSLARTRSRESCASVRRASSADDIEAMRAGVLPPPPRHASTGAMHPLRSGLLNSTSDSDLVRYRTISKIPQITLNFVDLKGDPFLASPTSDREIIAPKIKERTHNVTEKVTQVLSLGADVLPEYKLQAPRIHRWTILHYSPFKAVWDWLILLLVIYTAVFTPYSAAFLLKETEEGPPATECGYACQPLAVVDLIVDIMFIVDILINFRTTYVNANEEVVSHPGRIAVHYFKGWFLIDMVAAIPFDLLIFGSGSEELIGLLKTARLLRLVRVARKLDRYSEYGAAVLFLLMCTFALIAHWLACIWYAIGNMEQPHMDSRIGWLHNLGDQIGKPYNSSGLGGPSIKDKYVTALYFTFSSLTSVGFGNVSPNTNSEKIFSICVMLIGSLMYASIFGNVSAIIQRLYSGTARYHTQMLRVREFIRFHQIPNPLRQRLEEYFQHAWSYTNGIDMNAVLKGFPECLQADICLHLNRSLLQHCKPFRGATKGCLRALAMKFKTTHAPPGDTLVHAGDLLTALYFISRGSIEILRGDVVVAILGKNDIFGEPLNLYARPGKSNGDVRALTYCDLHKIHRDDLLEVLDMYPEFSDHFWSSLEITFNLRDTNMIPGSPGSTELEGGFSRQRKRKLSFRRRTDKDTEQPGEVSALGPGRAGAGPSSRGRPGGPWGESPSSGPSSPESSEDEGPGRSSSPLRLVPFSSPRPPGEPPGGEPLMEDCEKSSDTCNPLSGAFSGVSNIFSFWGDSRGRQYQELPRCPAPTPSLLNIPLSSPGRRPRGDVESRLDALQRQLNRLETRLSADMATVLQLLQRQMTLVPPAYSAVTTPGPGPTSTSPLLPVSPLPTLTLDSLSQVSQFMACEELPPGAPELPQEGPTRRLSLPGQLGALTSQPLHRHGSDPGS
In short: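 Cells were infected with hERG-BacMam virus for 4 hrs at room temperature, grown overnight, then seeded at 2000/well. After dye loading and roughly 10 min compound treatment, thallium influx was triggered and fluorescence recorded.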

[15] = target: Luciferin 4-monooxygenase (Photinus pyralis) (UniProt P08659); experiment: Biochemical firefly luciferase enzyme assay for NPC (AID 624030);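 also: purified P. pyralis luciferase at 10 nM with luciferin and ATP substrate; nearly all actives have a fitted effect of over 70% in size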; conditions: purified P. pyralis luciferase, luminescence, 5 min; series mostly up to 58.6 µM
Chain of Luciferin 4-monooxygenase (Photinus pyralis) (P08659 whole entry, looked up): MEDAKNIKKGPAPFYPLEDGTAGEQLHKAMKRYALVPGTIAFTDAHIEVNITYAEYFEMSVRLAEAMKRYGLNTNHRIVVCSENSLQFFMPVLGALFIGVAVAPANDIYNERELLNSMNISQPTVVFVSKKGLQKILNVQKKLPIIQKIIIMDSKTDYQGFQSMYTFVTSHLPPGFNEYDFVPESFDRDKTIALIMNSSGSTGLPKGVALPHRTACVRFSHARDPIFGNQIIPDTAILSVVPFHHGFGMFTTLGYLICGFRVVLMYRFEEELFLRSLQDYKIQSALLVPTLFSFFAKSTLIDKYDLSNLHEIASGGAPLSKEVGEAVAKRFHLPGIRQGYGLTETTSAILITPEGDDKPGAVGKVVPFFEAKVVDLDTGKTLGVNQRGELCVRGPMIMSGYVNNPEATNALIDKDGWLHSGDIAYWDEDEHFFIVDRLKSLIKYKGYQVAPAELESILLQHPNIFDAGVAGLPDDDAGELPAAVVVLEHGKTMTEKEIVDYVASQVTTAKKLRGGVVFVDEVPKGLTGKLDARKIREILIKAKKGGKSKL
In short: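 Direct inhibition of firefly luciferase enzyme (10 nM final, 50 mM Tris Acetate) assessed by luminescence within 5 minutes. Percent activity scaled between DMSO and PTC124 positive control, with concentration-effect curves classified by fit quality and response.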

[16] = S16 Schwann cell PMP22 intronic element beta-lactamase assay (AID 624044; calls by dose curve; also: nearly all actives have a fitted effect of over 15% in size); conditions: S16 rat Schwann cells, PMP22 element beta-lactamase FRET, 24 h; series mostly up to 38.3 µM
In short: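 Beta-lactamase reporter under a PMP22 intronic regulatory element in stable S16 rat Schwann cells; 24 h compound exposure. 460 nm blue signal normalized between DMSO (0%) and potassium clavulanate, with 535 nm FRET tracking viability; curves classed by r2 and response.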

[17] = target: Bile acid receptor (Homo sapiens) (UniProt Q96RI1); experiment: qHTS assay for small molecule antagonists of farnesoid X receptor signaling (AID 588526; calls by dose curve); conditions: HEK293T FXR-UAS-bla, beta-lactamase ratio, antagonist mode; series mostly up to 76.7 µM
In short: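 Beta-lactamase reporter antagonist mode: HEK293T FXR-UAS-bla cells, titrated compound, CDCA stimulation, 16 h 37 C, CCF4 dye 2 h RT. Data normalized to CDCA 50 uM and DMSO; Hill-fit IC50.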

[18] = S16 Schwann cell PMP22 intronic element firefly luciferase assay (AID 624032); conditions: S16 rat Schwann cells, PMP22 element FLuc, 24 h; series mostly up to 57.5 µM; also: nearly all actives have a fitted effect of over 30% in size
In short: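 Luciferase reporter of PMP22 intronic-element expression in stably transfected S16 rat Schwann cells, read by ONE-Glo luminescence after 24 h compound exposure at 37 C. Activity scaled between DMSO (0%) and positive-control PTC124; concentration-effect curves quality-classified.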

[19] = target: Glutaminase kidney isoform, mitochondrial (Homo sapiens) (UniProt O94925); experiment: qHTS for Inhibitors of Glutaminase (GLS): LOPAC Validation (AID 624146); conditions: glutaminase enzyme activity inhibition; series mostly up to 46.1 µM; also: nearly all actives have a fitted effect of over 60% in size; also: potency is read from the fitted curve at half-maximal effect
In short: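 Enzyme dispensed in phosphate buffer (45 mM, pH 8.2, 0.02% Tween-20), compounds pinned in, then 1 mM L-glutamine solution and the glutamate oxidase–HRP–Amplex Red mix added; fluorescence read immediately and again after 30 min at room temperature.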

[20] = S16 Schwann cell viability assay (CellTiter-Glo assay) (AID 624031); conditions: S16 rat Schwann cells viability, 24 h; series mostly up to 57.5 µM;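 also: native untransfected S16 rat Schwann cells; nearly all actives have a fitted effect of over 70% in size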
In short: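 Counter-screen for cytotoxicity: parental S16 rat Schwann cells lacking the PMP22 reporters, treated 24 h with compound, viability from cellular ATP by CellTiter-Glo luminescence, normalized to DMSO (0%) and no-cell wells.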

SMILES | activation [1] | Potency [2] | max response [3] | outcome [4] | outcome [5] | Potency [6] | outcome [7] | outcome [8] | max response [9] | outcome [10] | max response [11] | max response [12] | activity change % (negative = inhibition) [13] | Potency [14] | Potency [15] | Potency [16] | Potency [17] | Potency [18] | Potency [19] | Potency [20]
CC(C)NCC(O)c1ccc(O)c(O)c1 (centres undefined) | -1.74% (inactive) | inactive | 4.84% and 9.19% | inactive | inactive | inactive | inactive | inactive | -7.52% and -0.93% | inactive | -15.7% and 0.88% | -2.1% (inactive) and -5.01% (inactive) | -0.838% (inactive) and 16% (inactive) | inactive | inactive | inactive |  |  |  | 
CCC1(c2ccccc2)C(=O)NCNC1=O | -1.52% (inactive) and -4.43% (inactive) | inactive |  |  | inactive | inactive | inactive | inactive | -2.48% and -11.6% | inactive | -5.6% and -16.4% | 16.1% (inactive) and -15.5% (inactive) | -16.1% (inactive) | inactive | inactive |  | inactive | inactive | inactive | 
Cn1c(=O)c2c(ncn2C)n(C)c1=O | -1.83% (inactive) | inactive |  |  | inactive | inactive |  |  | -3.75% and 14.5% |  | 0.479% and 2.47% | -0.557% (inactive) and -14.2% (inactive) |  | inactive | inactive |  |  | inactive | inactive | 
C[C@](N)(Cc1ccc(O)c(O)c1)C(=O)O |  |  | -4.18% | inactive | inactive | inactive | inactive | inactive | -1.09% | inactive | -16.7% | -26.4% (inactive) | 1.38% (inactive) | inactive | inactive |  |  | inactive | inactive | 
N[C@@H](Cc1c[nH]c2ccc(O)cc12)C(=O)O | -7.97% (inactive) |  | 3.83% | inactive | inactive | inactive | inactive | inactive | -7.77% |  | 1.87% | 3.1% (inactive) | -8.63% (inactive) | inactive |  | inactive |  | inactive | 1120 nM (active) | inactive
